Reference: PubChem BioAssay AID588398 (Broad Institute, 2011)
The whole screen tested about 1,200 compounds, of which about 110 (9.2%) were called active. Roughly 8% stayed inconclusive and do not appear here.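 The calls were made as follows: active = pathway reporter half-maximal dose under half the control reporter's, or control reporter unaffected while pathway reporter is inhibited; inconclusive = either signal flat at 30 to 70% inhibition or poorly fitted; inactive = the rest.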 Not all results are given here. Results with a measured potency or affinity are listed apart.

Assay: LMP1 TES1 pathway selectivity over dsRED control – imaging, HEK293T, dual-color eGFP/dsRED, cherry-picks, selectivity assay for LMP1 NF-kB inhibitor project, dose response (AID 588398)
Details: 48 h; HEK293T Tet-On dsRED counter-screen channel, at 19.5 µM (top of the series)

SMILES | outcome
CCOc1ccc(OCc2cccc(C(=O)N3CCCC3)c2)cc1 | inactive
O=C(O)c1c2c(nc3ccccc13)/C(=C/c1ccc(O)cc1)CC2 | inactive
O=[N+]([O-])c1ccc(O)c(/C=N/Nc2ncnc3c2cnn3-c2ccccc2)c1 | inactive
COc1cccc(/C=N/Nc2ncnc(Cl)c2N)c1O | inactive
O=C(/C=C/Nc1cccc(C(F)(F)F)c1)C(F)(F)F | inactive
Cc1ccc(C(=O)Nc2ccc3ncccc3c2)cc1 | inactive
CSc1ccccc1OCc1cc(C(=O)N2CCC[C@H]2C(N)=O)no1 | inactive
Cc1nnc(SCC(=O)N2CCC(c3noc4ccc(F)cc34)CC2)s1 | inactive
NC(=O)c1sc2nc3c(c(-c4cccs4)c2c1N)CCCCC3 | inactive
O=C1c2ccccc2C(O)N1Cc1ccccc1 (centres undefined) | inactive
S=C1SCN(Cc2ccccc2)CN1Cc1ccco1 | inactive
Cc1[nH]n(-c2ccc(Br)cc2)c(=O)c1/C=N/NC(=O)c1ccccc1 | inactive
Cc1cc(C(=O)CSc2nnc(-c3cccs3)o2)c(C)n1-c1ccccc1 | inactive
CC1=C(C(=O)OCc2ccc3c(c2)OCO3)C(c2ccc(Cl)cc2)NC(=O)N1 (centres undefined) | inactive
CC(=O)Oc1ccc(C(=O)Nc2cccnc2)cc1 | inactive
O=C(O)c1cccc(Nc2ccnc(Nc3cccc(C(=O)O)c3)n2)c1 | inactive
O=C(CN1C(=O)c2ccccc2S1(=O)=O)Nc1ncc(Cl)cc1Cl | inactive
Oc1[nH]c2ccccc2c1N=Nc1c(F)c(F)c(Cl)c(F)c1F | inactive
CN(C)c1ccc(-c2nc3ccccc3n2C)cc1 | inactive
COc1ccc(C(=O)N=c2nc3ccccn3s2)cc1 | inactive
COc1ccc(C(Nc2ccccn2)c2oc(CO)cc(=O)c2O)cc1 (centres undefined) | inactive
C[C@@H]1CN([C@@H](C)CO)C(=O)c2cc(NC(=O)Nc3ccccc3)ccc2O[C@H]1CN(C)C(=O)Nc1cccc2ccccc12 | inactive
CCC(=O)NC(c1ccc(C)cc1)c1ccc2cccnc2c1O (centres undefined) | inactive
CCCCC(=O)NC(c1ccc(OC)c(OC)c1)c1ccc2cccnc2c1O (centres undefined) | inactive

SMILES | outcome
CCCC(=O)NC(c1ccc(C)cc1)c1ccc2cccnc2c1O (centres undefined) | inactive
CCCC(=O)NC(c1ccc(C(C)C)cc1)c1ccc2cccnc2c1O (centres undefined) | inactive
COc1cccc(C2=CC(=O)C[C@H](c3ccc4c(c3)OCO4)C2)c1 | inactive
C[C@@H]1CN([C@@H](C)CO)S(=O)(=O)c2ccc(/C=C/c3ccccc3)cc2O[C@@H]1CN(C)Cc1ccc(C(=O)O)cc1 | inactive
CCCCCN=Cc1c(C)[nH]n(-c2nc3ccccc3s2)c1=O | inactive
O=C(OCc1nc2ccccc2s1)[C@@H]1CCCN1S(=O)(=O)c1ccccc1F | inactive
CCOc1ccc(N(C(C)C(=O)N2CCCCCC2)S(C)(=O)=O)cc1 (centres undefined) | inactive
CCSc1nnc(NC(=O)CSc2nnc(-c3c[nH]c4ccccc34)n2CC)s1 | inactive
O=C(/C=C1\NC2(CCCC2)Cc2ccccc21)C(=O)N/N=C/c1ccccc1O | inactive
CCSc1nc2ccc(OC)cc2cc1C#N | inactive
COC(=O)c1[nH]c2ccc(C)cc2c1NC(=O)NC1CCCCC1 | inactive
O=C(C1CCCCC1)N1CCN(c2ncccn2)CC1 | inactive
O=C1c2ccccc2C(=O)c2cc(N3CCCCC3)ccc21 | inactive
N/C(=N\OC(=O)c1ccccc1)c1ccccn1 | inactive
O=C(Nc1ccc(Cl)cc1)Nc1nnc(CSCc2ccc(Cl)cc2)s1 | inactive
Nc1ccn(C2CCCO2)c(=O)n1 (centres undefined) | inactive
COc1ccc(C(=O)Nc2nnc(SCC(=O)NC3CC3)s2)cc1 | inactive
CCOc1ccc(C(=O)Nc2nnc(SCC(=O)NCC3CCCO3)s2)cc1 (centres undefined) | inactive
CSc1nc(C)cc(C)c1C#N | inactive
COC(=O)[C@@]1(C)[C@H]2C(=O)N(Cc3ccccc3)C(=O)[C@H]2[C@H]2CN=C(SCc3ccc(Cl)cc3)N21 | inactive
Cc1cccc(NC(=O)c2cnc3ccccn3c2=O)c1 | inactive
COCCNC(=O)C1CCC(CNS(=O)(=O)c2ccccc2)CC1 (centres undefined) | inactive
NC(=S)NN=Cc1nccc2c(C(F)(F)F)cccc12 | inactive
NC(=S)NN=Cc1nccc2c(C(F)(F)C(F)(F)C(F)(F)F)cccc12 | inactive

SMILES | outcome
O=C(Nc1ccccc1)c1cn2ccccc2n1 | inactive
COC(=O)CSc1ncnc2c1sc1nc3c(cc12)COC(C)(C)C3 | inactive
C[C@H](NC(=O)N1CCn2c1nc1ccccc12)C(=O)NCC1CCCO1 (some centres undefined) | inactive
CCN(C(=O)c1cc(OC)c(OC)c(OC)c1)C1CCCCC1 | inactive
CCOC(=O)c1c(CSc2nc(C)cc(C)c2C#N)n(C)c2cc(Br)c(OC(C)=O)cc12 | inactive
CC(=NNC(=S)N1CCCCC1)c1cccc(C)n1 | inactive
CC(=NNC(=S)N1CCCCCC1)c1cccc2cccnc12 | inactive
CCCc1c(C(=O)N/N=C(\C)c2ccccn2)nnn1-c1nonc1N | inactive
COC(=O)c1ccc(COc2ccccc2/C=C/C(=O)c2ccc(OCC(=O)O)cc2)cc1 | inactive
COC(=O)c1ccccc1NC(=O)CC(=O)Nc1ccccc1C(=O)OC | inactive
COc1cccc(C(=O)N2CCN(c3nc4cc(C)cc(C)c4cc3C#N)CC2)c1 | inactive
Cc1cc(=O)[nH]c(NN=Cc2cc(Br)ccc2O)n1 | inactive
COc1ccc(N2C(=O)C(=O)/C(=C(/O)c3ccc(C)cc3)C2c2cccnc2)cc1 (centres undefined) | inactive
CCCC(=O)C1=C(O)C(C(=O)OC)C(C)(C)CC1=Nc1ccncc1 (centres undefined) | inactive
Cc1csc(N=Nc2ccc(N(C)C)cc2)[n+]1[O-] | inactive
Cc1ccc2c(c1)N(CC(=O)N1CCCC1)C(=O)c1cccnc1O2 | inactive
COc1ccccc1N1CCN(C(=O)CCC(=O)N2CCN(c3ccc(F)cc3)CC2)CC1 | inactive
O=C(CSc1nnc(NC(=O)c2ccc3c(c2)OCO3)s1)NCc1ccco1 | inactive
C/C(=N/NC(=O)c1cc(C2CC2)[nH]n1)c1cccs1 | inactive
Cn1c(/C=C/c2ccccc2)nc2ccccc21 | inactive
COc1cccc(/C=N/NC(=O)c2[nH]nc3c2CCc2ccccc2-3)c1O | inactive
Cc1ccc2[nH]c(C(=O)N/N=C/c3ccccc3O)c(C)c2c1 | inactive
Cn1c(=O)c2c(ncn2CC(=O)Nc2cc(S(=O)(=O)N3CCCCC3)ccc2O)n(C)c1=O | inactive
COc1ccc(CCNC(=O)CSc2ccsc2[N+](=O)[O-])cc1OC | inactive

SMILES | outcome
COC(=O)C(NS(=O)(=O)c1ccc(N2CCCC2=O)cc1)c1ccccc1 (centres undefined) | inactive
CC(C)(C)c1nc2c(s1)CCc1onc(-c3ccc(Br)cc3)c1-2 | inactive
CN(C)c1ccc(C=Cc2ccnc3c(O)cccc23)cc1 | inactive
COc1ccc(S(=O)(=O)N2CCN(CC(=O)Nc3ccc(C)c(F)c3)CC2)cc1 | inactive
Cc1cnc(NC(=O)c2ccccn2)s1 | inactive
CC(=NNC(=S)Nc1ccccc1)c1ccccn1 | inactive
C/C(=N/NC(=O)c1ccc(C(C)(C)C)cc1)c1ccccn1 | inactive
CC(=NNC(=S)Nc1ccccc1Cl)c1ccccn1 | inactive
CCOc1cc(C(=O)OC(C)C(=O)Nc2ncc(Cl)cc2Cl)ccc1OCC(=O)N1CCOCC1 (centres undefined) | inactive
CCCCCC(=O)N1C[C@@H](O)[C@H](n2cc(C3CC3)nn2)C[C@@H]1c1ccc(C)cc1 | inactive
O=C(Nc1cnc2ccccn2c1=O)c1ccc(Cl)cc1Cl | inactive
O=C(O)/C=C/c1ccc2ccccc2n1 | inactive
Cc1cc(C)nc(N/C(=N\S(=O)(=O)Cc2ccccc2)Nc2ccccc2Br)n1 | inactive
O=C1OCC2=C1C(c1ccc3c(c1)OCO3)c1cc3c(cc1O2)OCO3 (centres undefined) | inactive
Cc1cccc(C)c1Nc1nc2ccccc2o1 | inactive
Cc1nc(Nc2nc3ccccc3o2)nc2c1CCC2 | inactive
O=[N+]([O-])c1ccc2ncnc(N3CCN(Cc4ccc5c(c4)OCO5)CC3)c2c1 | inactive
CC(=C/c1ccccc1)/C=N/n1c(-c2ccncc2)n[nH]c1=S | inactive
CCOC(=O)c1ccc(NC(=O)CSc2nc(N3CCOCC3)nc(N3CCOCC3)n2)cc1 | inactive
Cc1ccc(S(=O)(=O)N2c3ccccc3-c3c(ssc3=S)C2(C)C)cc1 | inactive
Cc1cccc(-n2ncc3c(N4CCOCC4)ncnc32)c1 | inactive
O=C(Cc1cccc2ccccc12)Nc1ccc(-c2cc3ccccc3oc2=O)cc1 | inactive
